Results on eleven molecules are retold here after PubChem BioAssay (EPA / NIEHS).

Active and inactive are the calls of the source. Rule for the calls: active = hit-call score of the fitted dose curve at least 0.9, where 1 is the maximum; inactive = score below 0.9.

For orientation: AC50 means the concentration giving half of the maximal activity seen.

Experiment [1] in a line: ATG_PXRE_CIS: Attagene CIS-FACTORIAL HepG2 Assay for human Pregnane X Receptor Element (PXRE) (AID 2282957). To be noted: HepG2 Attagene CIS-FACTORIAL PXRE reporter, mRNA; actives raise or lower the signal. In outline: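 Using HepG2 transfected with multiple reporter transcription units, endogenous factor-driven transcription was scored as reporter mRNA after 24 h exposure.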

Experiment [2] can be described thus: ATG_RORE_CIS: Attagene CIS-FACTORIAL HepG2 Assay for human RAR-related Orphan Receptor Element (RORE) (AID 2282959). To be noted: HepG2 Attagene cis-factorial RORE reporter, mRNA; actives raise or lower the signal. The method in brief:
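Measured here: transcript induction of a cis-regulated reporter in HepG2 cells transiently transfected via FuGene 6. After 24 h, RNA was processed by RT-PCR and fluorescent capillary electrophoresis; DMSO defined baseline activity.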

The target of experiment [3] is Transcription factor Sp1 (Homo sapiens) (UniProt P08047). In words: ATG_Sp1_CIS: Attagene CIS-FACTORIAL HepG2 Assay for human Specificity Protein 1 (Sp1) (AID 2282961). To be noted: HepG2 Sp1 cis-reporter transcription, actives raise or lower the signal. The method in brief: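 After transient transfection of HepG2 cells with cis-promoter reporter units and 24 h chemical treatment, reporter transcripts were quantified by RT-PCR and capillary electrophoresis fluorescence. Gain- and loss-of-signal fitted against DMSO.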
Sequence of Transcription factor Sp1 (Homo sapiens) (P08047 whole entry, looked up): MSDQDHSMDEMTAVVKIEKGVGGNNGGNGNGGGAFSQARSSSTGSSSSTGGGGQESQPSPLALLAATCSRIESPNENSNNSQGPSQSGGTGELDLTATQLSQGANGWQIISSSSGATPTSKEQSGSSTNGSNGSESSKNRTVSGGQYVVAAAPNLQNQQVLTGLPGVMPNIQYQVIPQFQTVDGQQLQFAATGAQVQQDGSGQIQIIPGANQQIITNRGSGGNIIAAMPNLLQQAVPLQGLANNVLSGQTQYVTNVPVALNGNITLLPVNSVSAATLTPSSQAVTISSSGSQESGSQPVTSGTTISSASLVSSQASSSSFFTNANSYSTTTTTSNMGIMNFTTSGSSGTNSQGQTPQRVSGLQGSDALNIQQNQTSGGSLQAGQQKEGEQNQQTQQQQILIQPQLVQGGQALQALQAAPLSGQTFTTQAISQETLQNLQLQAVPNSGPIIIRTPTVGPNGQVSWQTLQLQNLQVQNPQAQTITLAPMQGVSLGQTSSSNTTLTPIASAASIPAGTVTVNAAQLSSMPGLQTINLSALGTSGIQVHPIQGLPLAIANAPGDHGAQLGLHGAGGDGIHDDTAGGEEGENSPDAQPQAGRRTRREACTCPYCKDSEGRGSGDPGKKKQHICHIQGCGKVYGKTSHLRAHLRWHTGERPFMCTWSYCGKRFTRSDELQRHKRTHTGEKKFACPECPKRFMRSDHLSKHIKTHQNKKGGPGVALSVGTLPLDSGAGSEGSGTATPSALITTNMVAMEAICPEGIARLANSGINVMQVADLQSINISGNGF

Experiment [4] is described as follows: ATG_SREBP_CIS: Attagene CIS-FACTORIAL HepG2 Assay for human Sterol Regulatory Element Binding (SREBP) (AID 2282962). The note with it: HepG2 Attagene cis-factorial SREBP reporter, mRNA; actives raise or lower the signal. In outline: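 Endogenous SREBP activity read as cis-element-driven reporter transcript in transiently transfected HepG2, 24 h post-dosing; quantified via RT-PCR plus capillary electrophoresis of fluorescent fragments. Gain or loss of signal fitted relative to DMSO baseline.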

Experiment [5] has as its target Signal transducer and activator of transcription 3 (Homo sapiens) (UniProt P40763). In words: ATG_STAT3_CIS: Attagene CIS-FACTORIAL HepG2 Assay for human Signal Transducer and Activator of Transcription 3 (STAT3) (AID 2282963). To be noted: HepG2, Attagene cis-factorial STAT3 reporter transcription; actives raise or lower the signal. In outline:
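HepG2, MRTU-transfected, 24 h dosing. RNA → RT → PCR → FAM label → HpaI → CE. Bidirectional fit vs DMSO.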

The nature of experiment [6]: ATG_TA_CIS: Attagene CIS-FACTORIAL HepG2 Assay for human TA Basal Promoter (AID 2282964). The note with it: HepG2 Attagene CIS-factorial TA basal promoter reporter; actives raise or lower the signal. In outline: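 Background internal-marker endpoint from a 52-component HepG2 cis-reporter panel. Cells treated 24 h; reporter transcripts quantified via RT-PCR and CE fluorescence against DMSO baseline.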

The nature of experiment [7]: ATG_TCF_b_cat_CIS: Attagene CIS-FACTORIAL HepG2 Assay for human T-Cell-Factor with beta-catenin (TCF/b-cat) (AID 2282965). The note with it: HepG2 TCF/beta-catenin cis-reporter transcription, actives raise or lower the signal. In outline: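 HepG2 cells transiently transfected with multiple cis-promoter-regulated reporter transcription units, so endogenous transcription factor activity is measured. Reporter mRNA read 24 hours after dosing by RT-PCR, fluorescent labelling and capillary electrophoresis; bidirectional fitting against DMSO.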

Experiment [8] in a line: ATG_Sox_CIS: Attagene CIS-FACTORIAL HepG2 Assay for human SRY-box transcription factor (SOX) (AID 2282960). The note with it: HepG2 Attagene cis-factorial SOX reporter, mRNA; actives raise or lower the signal. The method in brief: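 Using transiently transfected HepG2 cells, reporter transcription driven by cis elements was assessed 24 h after dosing. Signal was fluorescence of capillary-separated RT-PCR products, with DMSO defining baseline activity.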

The nature of experiment [9]: ATG_TAL_CIS: Attagene CIS-FACTORIAL HepG2 Assay for human TAL Basal Promoter (AID 2282966).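 Note: background control endpoint measuring basal TAL promoter reporter mRNA not a specific factor.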 To be noted: HepG2 Attagene cis-factorial TAL promoter reporter; actives raise or lower the signal. The method in brief:
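After 24 hours of chemical exposure, transfected HepG2 cells yielded RNA that was converted to 6-FAM-labelled, HpaI-digested reporter fragments for capillary electrophoresis. Values derive from bidirectional fitting against DMSO controls.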

Sequence of Signal transducer and activator of transcription 3 (Homo sapiens) (P40763 whole entry, looked up): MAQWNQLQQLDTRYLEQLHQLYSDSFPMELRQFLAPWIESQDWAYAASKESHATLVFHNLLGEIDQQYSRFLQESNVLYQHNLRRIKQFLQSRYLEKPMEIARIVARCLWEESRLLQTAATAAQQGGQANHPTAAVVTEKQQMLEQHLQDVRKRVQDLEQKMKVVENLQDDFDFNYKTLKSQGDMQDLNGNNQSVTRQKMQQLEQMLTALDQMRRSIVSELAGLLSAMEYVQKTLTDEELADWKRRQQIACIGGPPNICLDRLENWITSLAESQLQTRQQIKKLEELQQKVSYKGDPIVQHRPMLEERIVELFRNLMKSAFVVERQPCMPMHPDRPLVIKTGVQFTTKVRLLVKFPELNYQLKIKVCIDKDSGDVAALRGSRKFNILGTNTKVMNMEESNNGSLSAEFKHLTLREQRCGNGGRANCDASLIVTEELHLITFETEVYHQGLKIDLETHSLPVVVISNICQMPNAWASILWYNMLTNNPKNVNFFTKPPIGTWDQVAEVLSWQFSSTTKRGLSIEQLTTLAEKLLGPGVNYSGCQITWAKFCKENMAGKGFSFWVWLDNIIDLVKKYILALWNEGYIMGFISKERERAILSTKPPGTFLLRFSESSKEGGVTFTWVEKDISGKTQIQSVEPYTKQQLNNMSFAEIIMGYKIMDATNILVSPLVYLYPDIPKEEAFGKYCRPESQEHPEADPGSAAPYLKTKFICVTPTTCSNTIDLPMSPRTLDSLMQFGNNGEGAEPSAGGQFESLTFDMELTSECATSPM

Take `CCOc1ccc(N)cc1`: the AC50 in experiment [1] is 46.6 µM (active). Also, the result in [2], in experiment [3], in experiment [4], in [5], in experiment [6] and in [7] was inactive.

Turning to `OC[P+](CO)(CO)CO`, the molecule was classed as inactive in experiment [1], in [8], in experiment [4], in experiment [5], in experiment [6] and in [7]. For the same molecule, the molecule was called inactive in experiment [9].

`CC(C)N(C(=O)CCl)c1ccccc1`: the outcome in experiment [1], in experiment [5], in experiment [6], in experiment [7] and in [9] was inactive. Further, the AC50 in experiment [8] was 48.2 µM (active); in [3] it was 26.5 µM (active); in experiment [4], 33.4 µM (active).

In the case of `CC(C)CP(=S)(S)CC(C)C`, the AC50 in experiment [1] was 38.6 µM (active). Besides, the molecule was called inactive in experiment [2], in [8], in [3], in experiment [4], in experiment [5] and in [6]. In addition, the outcome in [7] and in experiment [9] was inactive.

On to `O=NN1CCCCCC1`, for which the concentration at half-maximal activity (AC50) in experiment [1] was 53 µM (active). The call in experiment [2], in experiment [8], in experiment [3], in experiment [5], in experiment [6] and in [7] was inactive. The molecule was called inactive in experiment [9].

In the case of `CCNc1nc(NCC)nc(SC)n1`, the AC50 in experiment [1] is 27.9 µM (active). Besides, the outcome in [2], in experiment [8], in experiment [3], in [5], in [6] and in [7] was inactive. The outcome in experiment [9] was inactive.

In the case of `CN(C)[C@@H]1C(=O)C(C(N)=O)=C(O)[C@@]2(O)C(=O)C3=C(O)c4c(O)ccc(Cl)c4[C@@](C)(O)[C@H]3C[C@@H]12`, the outcome in [1], in experiment [2], in [8], in experiment [4], in experiment [5] and in experiment [6] was inactive. Also, the result in experiment [7] and in experiment [9] was inactive.

For `CCCCCCCCCCCCc1cccc(S(=O)(=O)O)c1`, the concentration at half-maximal activity (AC50) in experiment [1] was 17.9 µM (active). Moreover, the molecule was classed as inactive in experiment [3], in experiment [5], in [6], in experiment [7] and in [9].

Turning to `CCOc1cc(C=O)ccc1O`, the molecule was classed as inactive in experiment [1], in [8], in [3], in [4], in [5] and in experiment [6]. Moreover, the result in experiment [7] and in experiment [9] was inactive.

Take `C=CCc1ccccc1O`: the half-maximal activity concentration (AC50) in [1] is 29.3 µM (active). For the same molecule, the outcome in experiment [8], in experiment [3], in [4], in [5], in experiment [6] and in experiment [7] was inactive. Further, the result in experiment [9] was inactive.

In the case of `CC(C)O.CC(C)O.OCCN(CCO)CCO.OCCN(CCO)CCO.[Ti]`, the molecule was classed as inactive in [1], in [8], in experiment [3], in [4], in experiment [5] and in experiment [6]. The call in experiment [7] was inactive.
